Shown are actives, neighbours in structure and some others; about 4% of the full set was active somewhere.
HIF-2a block = HIF-2a reporter inhibitors, primary screen, luminescence, 786-0 RCC cells | 786-0 RCC cells HIF-2a reporter, luciferase luminescence, overnight | inhibition, % at 18.8 µM | hit rate 0.72% among 360,000 | AID 624352, 2012;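 active means inhibition of the luminescence signal of 40% or more relative to plate controls, in a single-dose primary screen at 18.75 µM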
Peg3 prom inh = Peg3 promoter-driven luciferase inhibitors, primary screen, cell-based, HeLa, luciferase luminescence; HeLa PEG-Prom luciferase reporter, overnight; inhibition, % at 20 µM; hit rate 1.7% among 360,000;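 active means inhibition of at least 50% at 20 µM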
TROY NFkB inh = inhibitors of TROY-driven NF-kB signaling, primary screen, Q293 LMP1-TROYcd cells, NF-kB luciferase, uHTS; Q293 LMP1-TROYcd NF-kB luciferase reporter, 4 h; inhibition, % at 10 µM; hit rate 0.98% among 360,000; AID 1347056, 2019;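 active means compounds whose plate-normalised and pattern-corrected inhibition of the luciferase reporter signal at the single screening dose is 50% or more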
CF NFkB inh = inhibitors of PAF-induced NF-kB signaling, primary screen, cell-based, GFP fluorescence, uHTS | hit rate 0.86% among 360,000 | AID 588850, 2011 | KKLEB NF-kB-GFP reporter, GFP fluorescence overnight | inhibition, % at 5 µM;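 active means at least 50% inhibition at 5 µM, scaled per plate between neutral and stimulator controls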;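 further: PAF is a Pseudomonas aeruginosa culture filtrate used as stimulus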
KKLEB tox = cytotoxicity in KKLEB CF airway cells, primary screen, cytotoxicity control for CF NF-kB inhibitor project, cell-based, uHTS, fluorescence assay plates; KKLEB CF airway cells viability, ATPlite luminescence, overnight; hits give low values; cells stimulated with P. aeruginosa culture filtrate; activity change (cytotoxicity), % at 5 µM; hit rate 0.36% among 360,000; AID 602141, 2011;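 active means corrected activity change at or below -50% at 5 µM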
TWEAK Fn14 block = inhibitors of TWEAK-Fn14 signaling, primary screen, luciferase reporter cells, uHTS | inhibition, % at 10 µM | TWEAK-stimulated Fn14 reporter cells, luciferase luminescence, 8 h | hit rate 2% among 360,000 | AID 1159606, 2016; in the data active means inhibition above about 50%
Hits are given with their value.

Screening Cc1noc(C)c1C(=O)Nc1nc(-c2ccc(F)c(F)c2)cs1 returned HIF-2a block inactive, Peg3 prom inh inactive, TROY NFkB inh inactive, CF NFkB inh inactive, KKLEB tox inactive and TWEAK Fn14 block inactive.
`Cc1ccccc1Sc1ncnc2onc(C)c12` gave HIF-2a block inactive, Peg3 prom inh inactive, TROY NFkB inh inactive, CF NFkB inh inactive, KKLEB tox inactive and TWEAK Fn14 block inactive.
`CCOC(=O)c1c(C)n(C)c2ccc(O)c(CN3CCN(C)CC3)c12` gave HIF-2a block inactive, Peg3 prom inh inactive, TROY NFkB inh inactive, CF NFkB inh inactive, KKLEB tox inactive and TWEAK Fn14 block inactive.
CC(C)COC(=O)NC1c2ccccc2Oc2ccccc21 was read as HIF-2a block inactive, Peg3 prom inh inactive, TROY NFkB inh inactive, CF NFkB inh inactive, KKLEB tox inactive and TWEAK Fn14 block inactive.
For CCOC(=O)c1c(N)sc(C(=O)Nc2ccc3c(c2)OCO3)c1C the results were HIF-2a block inactive, Peg3 prom inh inactive, TROY NFkB inh inactive, CF NFkB inh inactive, KKLEB tox inactive and TWEAK Fn14 block 79.
For CC1(C(=O)NS(=O)(=O)c2cccc(OC(F)F)c2)CCN1C(=O)C/C=C/c1ccccc1 (stereo not drawn) the results were HIF-2a block inactive, Peg3 prom inh inactive, TROY NFkB inh inactive, CF NFkB inh inactive, KKLEB tox inactive and TWEAK Fn14 block inactive.
`NC(=N\N=Cc1ccco1)/C(N)=N/N=Cc1ccco1` gave HIF-2a block inactive, Peg3 prom inh inactive, TROY NFkB inh inactive, CF NFkB inh inactive, KKLEB tox inactive and TWEAK Fn14 block 71.9.
For Cc1cccc(N(CC(=O)NC2CCCCC2)C(=O)CCC(=O)Nc2nccs2)c1 the results were HIF-2a block inactive, Peg3 prom inh inactive, TROY NFkB inh inactive, CF NFkB inh inactive, KKLEB tox inactive and TWEAK Fn14 block inactive.
For Cc1ccc(-c2nc(N=Nc3ccc(O)cc3)n[nH]2)cc1 the results were HIF-2a block inactive, Peg3 prom inh 68, TROY NFkB inh inactive, CF NFkB inh inactive, KKLEB tox inactive and TWEAK Fn14 block inactive.
For CCn1c2ccccc2c2cc(NC(=O)c3coc(=O)c(Br)c3)ccc21 the results were HIF-2a block inactive, Peg3 prom inh inactive, TROY NFkB inh inactive, CF NFkB inh inactive, KKLEB tox inactive and TWEAK Fn14 block 73.9.
`CN(C(=O)COC(=O)Cc1ccc(Br)cc1)c1c(N)n(Cc2ccccc2)c(=O)[nH]c1=O` gave HIF-2a block inactive, Peg3 prom inh inactive, TROY NFkB inh inactive, CF NFkB inh inactive, KKLEB tox inactive and TWEAK Fn14 block inactive.
Screening O=C(OCC#CCSc1nnc(-c2cccc3ccccc23)o1)c1cnc[nH]1 returned HIF-2a block inactive, Peg3 prom inh inactive, TROY NFkB inh inactive, CF NFkB inh inactive, KKLEB tox inactive and TWEAK Fn14 block inactive.
`Cc1nc2ccccc2nc1SCC(=O)c1ccccc1` gave HIF-2a block inactive, Peg3 prom inh inactive, TROY NFkB inh inactive, CF NFkB inh inactive, KKLEB tox inactive and TWEAK Fn14 block 59.6.
Screening CC1(C(=O)NCc2ccccc2)CN(S(C)(=O)=O)CC(=O)N1CCCN1CCOCC1 (stereo not drawn) returned HIF-2a block inactive.
CSc1cccc2sc(NC(=O)C3=COCCO3)nc12 was read as HIF-2a block inactive, Peg3 prom inh inactive, TROY NFkB inh inactive, CF NFkB inh inactive, KKLEB tox inactive and TWEAK Fn14 block inactive.
`O=[N+]([O-])c1c(Nc2ccccn2)cc(Cl)c2nonc12` gave HIF-2a block 96, Peg3 prom inh 108, TROY NFkB inh inactive, CF NFkB inh 67, KKLEB tox inactive and TWEAK Fn14 block inactive.
Screening COc1ccc(C(=O)Oc2ccc3c(c2)OCO3)cc1OC returned HIF-2a block inactive, Peg3 prom inh inactive, TROY NFkB inh inactive, CF NFkB inh inactive, KKLEB tox inactive and TWEAK Fn14 block inactive.
For Cc1ccc(Cl)cc1-n1ncc2c(NNC(=O)c3ccco3)ncnc21 the results were HIF-2a block inactive, Peg3 prom inh inactive, TROY NFkB inh inactive, CF NFkB inh inactive, KKLEB tox inactive and TWEAK Fn14 block 63.
For Cc1cc2ncn(/N=C/c3ccc([N+](=O)[O-])s3)c2cc1C the results were HIF-2a block inactive, Peg3 prom inh 73.3, TROY NFkB inh inactive, CF NFkB inh inactive, KKLEB tox inactive and TWEAK Fn14 block inactive.
For c1ccc(-c2nnnc3ccccc23)cc1 the results were HIF-2a block inactive, Peg3 prom inh inactive, TROY NFkB inh inactive, CF NFkB inh inactive, KKLEB tox inactive and TWEAK Fn14 block inactive.
For O=C(/C=C/Sc1ccc(C(F)(F)F)cn1)c1ccccc1 the results were HIF-2a block inactive, Peg3 prom inh 96, TROY NFkB inh inactive, CF NFkB inh inactive, KKLEB tox inactive and TWEAK Fn14 block 60.
`COc1ncccc1-c1cc2nc(NCCNC(C)=O)n(C)c(=O)c2s1` gave HIF-2a block inactive, Peg3 prom inh inactive, TROY NFkB inh inactive, CF NFkB inh inactive, KKLEB tox inactive and TWEAK Fn14 block inactive.
For N=C1SCC(=O)N1c1ncc(Cc2cccc(Cl)c2)s1 the results were HIF-2a block inactive, Peg3 prom inh inactive, TROY NFkB inh 67, CF NFkB inh inactive, KKLEB tox inactive and TWEAK Fn14 block 102.
CCCOc1ccc(F)cc1-c1cc(C(=O)Nc2ccc(OC)nc2)[nH]n1 was read as HIF-2a block inactive, Peg3 prom inh inactive, TROY NFkB inh inactive, CF NFkB inh inactive, KKLEB tox inactive and TWEAK Fn14 block inactive.
For COC(=O)c1c(NC(=O)Cc2ccccc2)sc2c1CC(C)(C)NC2(C)C the results were HIF-2a block inactive, Peg3 prom inh inactive, TROY NFkB inh inactive, CF NFkB inh inactive, KKLEB tox inactive and TWEAK Fn14 block inactive.
CC1(C)CC[C@]2(C(=O)n3ccnc3)CC[C@]3(C)[C@H](C(=O)C=C4[C@@]5(C)C=C(C#N)C(=O)C(C)(C)[C@@H]5CC[C@]43C)[C@@H]2C1 was read as HIF-2a block 90, Peg3 prom inh 106, TROY NFkB inh 75, CF NFkB inh 85, KKLEB tox -70 and TWEAK Fn14 block 106.
`CN(Cc1ccc(F)cc1)C(=O)C(Cc1ccccc1)NC(=O)c1ccccc1` (stereo not drawn) gave HIF-2a block inactive, Peg3 prom inh inactive, TROY NFkB inh inactive, CF NFkB inh inactive, KKLEB tox inactive and TWEAK Fn14 block inactive.
